From PubChem BioAssay (NCI)
About 79,000 compounds went through this panel and 15% of them were active in at least one assay; those are over-represented in the sample as a whole. Rule as the data show it: active = growth inhibition above about 70%; inactive = the rest.

Key:
[1] = NCI Yeast Anticancer Drug Screen. Data for the rad50 strain (AID 155);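 also: 0% = growth of vehicle-only cultures of the same strain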; settings: S. cerevisiae rad50 strain growth inhibition; at 50.0 µM; stronger effect = higher value
Summary of the method: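 Yeast carrying a defined DNA repair defect were exposed to test compounds, and growth was compared with vehicle-treated controls to give percent inhibition.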

[2] = NCI Yeast Anticancer Drug Screen. Data for the mec2-1 strain (AID 157); settings: S. cerevisiae mec2-1 strain, at 50.0 µM, stronger effect = higher value
Summary of the method: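 Strain: mec2-1 (DNA repair/cell cycle alteration). Compound exposure, then growth measured; inhibition expressed relative to vehicle.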

[3] = NCI Yeast Anticancer Drug Screen. Data for the sgs1 mgt1 strain (AID 161);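 also: 0% = growth of cultures given vehicle only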; settings: S. cerevisiae sgs1 mgt1 strain, at 50.0 µM, stronger effect = higher value
Summary of the method: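 Inhibition of yeast growth, normalised to vehicle-treated controls, is reported for a strain bearing genetic alterations in DNA damage repair.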

[4] = NCI Yeast Anticancer Drug Screen. Data for the cln2 rad14 strain (AID 165);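 also: 0% = growth equal to vehicle treated cultures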; settings: S. cerevisiae cln2 rad14 strain, at 50.0 µM, stronger effect = higher value
Summary of the method: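 Compounds are applied to the cln2 rad14 yeast strain, and growth is then compared with that of vehicle-treated cultures to give inhibition.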

[5] = NCI Yeast Anticancer Drug Screen. Data for the bub3 strain (AID 167); settings: S. cerevisiae bub3 mutant strain, at 50.0 µM, stronger effect = higher value
Summary of the method: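 Compounds were applied to a genetically altered yeast strain carrying a cell-cycle control defect. Growth inhibition was scored against vehicle-treated controls.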

[6] = NCI Yeast Anticancer Drug Screen. Data for the mlh1 rad18 strain (AID 175); settings: S. cerevisiae mlh1 rad18 strain growth inhibition; at 50.0 µM; stronger effect = higher value
Summary of the method: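 Read-out is yeast growth inhibition, calculated against vehicle-only controls. The compound was applied to a strain engineered with DNA damage repair alterations.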

Measured: growth inhibition

CCOC(=O)Nc1ccc2c(c1Cl)C(=O)c1ccccc1C2=O
inactive: [1] -6.85% | [2] -18.1% | [3] -0.2% | [4] 5.65% | [5] 14.3% | [6] -15.6%

CC(C)=C1C(=O)C[C@]2(C)C[C@H]3O[C@]3(C)CC[C@@H]3O[C@@]3(C)CC[C@@H]12
inactive: [1] 0.3% | [2] -8.05% | [3] 12.6% | [4] 14.1% | [5] -1.65% | [6] -66.5%

CCc1ccc(NC(=O)C(c2ccccc2)c2ccccc2)cc1
inactive: [1] 8.6% | [2] 13.3% | [3] 2.35% | [4] 11.8% | [5] 20.6% | [6] -9.1%

N#CNc1nc(N)cc(N)n1
inactive: [1] 2.25% | [2] 9.35% | [3] -1.5% | [4] -5.85% | [5] -1% | [6] -4.6%

NC(=O)/C=C/C(N)=O
inactive: [1] 13.6% | [2] -9.45% | [3] -16.7% | [4] -13.5% | [5] -5.05% | [6] 2.7%

C[CH2][Sn]([CH2]C)([O]C(=O)c1cccc(F)c1)[O][Sn]([CH2]C)([CH2]C)[O]C(=O)c1cccc(F)c1
inactive: [1] 31.4% | [2] 3.3% | [3] 5.85% | [4] 16.4% | [5] 13.6% | [6] 0.45%

COc1ccccc1-n1c(C)nc2c(cnn2CN2CCCCC2)c1=O
inactive: [1] 0.85% | [2] -6.4% | [3] 12.3% | [4] -0.7% | [5] 0.95% | [6] 12%

CNC(=O)OCc1c(COC(=O)NC)c(-c2cccs2)n2c1CCC2
inactive: [1] 42% | [2] 39.5% | [3] 23.1% | [4] 30.8% | [5] 27.1% | [6] 40.7%

N#CC1=C(O)/C(=C\c2ccc(Cl)cc2)N=C1N
inactive: [1] -28.3% | [2] -14.3% | [3] -7.8% | [4] -13.9% | [5] -6.2% | [6] -3.35%

COc1ccc2c(c1OC)C1NCCc3cc4c(cc3C1(OC)C2=O)OCO4 (stereo not given)
inactive: [1] 21.9% | [2] 2.35% | [3] 0.85% | [4] 0.5% | [5] 2% | [6] 8.55%

C=CC1OCC2(CO1)COC(C=C)OC2 (stereo not given)
inactive: [1] 12.4% | [2] -11.7% | [3] 2.4% | [4] -7.55% | [5] -12.4% | [6] 2.75%

COc1ccc(NC(=O)CC(O)c2cccc(N)c2)cc1 (stereo not given)
inactive: [1] 22.3% | [2] -26.4% | [3] 26.3% | [4] 7.1% | [5] 25.1% | [6] 12.5%

CCOC(=O)c1ccc(NC(=S)Nc2ccccc2S)cc1
inactive: [1] 16.4% | [2] 16.4% | [3] 22.9% | [4] 9.35% | [5] 10.1% | [6] 11.9%

O=C(C(c1ccccc1)C(C(=O)N(Cc1ccccc1)Cc1ccccc1)c1ccccc1)N(Cc1ccccc1)Cc1ccccc1 (stereo not given)
inactive: [1] -44.8% | [2] 7% | [3] -18.9% | [4] -14.3% | [5] -1.35% | [6] 28.3%

CN(C)c1ccc(/C=C/c2ccc(/C=C/c3ccc(N(C)C)cc3)cc2)cc1
inactive: [1] -15.1% | [2] -9.9% | [3] 5% | [4] 10.2% | [5] -11.4% | [6] 20.8%

CCCNc1ncnc2[nH]ncc12
inactive: [1] -44.1% | [2] -25.9% | [3] -39.9% | [4] -23% | [5] -42.2% | [6] -32%

O=C1c2cc(O)c(O)cc2C(=O)c2cc3c(cc21)OCO3
inactive: [1] -38.2% | [2] -5.55% | [3] 1.4% | [4] -11.6% | [5] -8.3% | [6] -15.9%

S=C1N(/N=C/c2c3ccccc3cc3ccccc23)C(=Nc2ccccc2)C(=Nc2ccccc2)N1c1ccccc1
inactive: [1] 16.9% | [2] -4.55% | [3] -6.35% | [4] 24.9% | [5] 16.6% | [6] -7.55%

COc1ccc2ccccc2c1I
inactive: [1] 18.4% | [2] 1.4% | [3] 2.75% | [4] 10.7% | [5] 23.6% | [6] 9.45%

C=CCc1cc(C(C)=O)ccc1O
inactive: [1] 2.75% | [2] -14.5% | [3] -9.75% | [4] -19.2% | [5] -8.95% | [6] -11.7%
